# Results taken from PubChem BioAssay (EPA / NIEHS).
# Several values for one entry are separate records, joined by “and”; a condition that tells them apart may be missing. Equal values may be shown once. Where a structure was tested more than once in an assay, its records may differ in their call. Activity calls are given as the source filed them. How the source made its calls: active means hit-call score of the fitted dose curve at least 0.9, where 1 is the maximum; inactive means score below 0.9.
# Columns and labels:
# Conditions in all cases: mRNA level, 48 h; actives raise or lower the signal
# [1] = read-out: Cytochrome P450 (CYP2B6), CYP2B6 (gene 1555); assay: LTEA_HepaRG_CYP2B6: Life Technologies and Expression Analysis (LTEA) Assay for Cytochrome P450 (CYP2B6) using HepaRG (AID 2283481)
# How it was run: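 CYP2B6 transcript level quantified by qRT-PCR against three housekeeping genes, fitted bidirectionally relative to DMSO. HepaRG cultures received chemicals for 48 h, 8-point half-log series from 100 uM in 0.5% DMSO, duplicate wells, serum-free induction medium.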
# [2] = read-out: Cytochrome P450 2C19 (Homo sapiens) (UniProt P33261); assay: LTEA_HepaRG_CYP2C19: Life Technologies and Expression Analysis (LTEA) Assay for CYP2C19 using HepaRG (AID 2283482)
# How it was run: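 CYP2C19 transcript levels by qRT-PCR, normalized to three housekeeping genes, in HepaRG cells after 48 h chemical exposure. Eight-point half-log series topping at 100 uM, 0.5% DMSO vehicle. Increases and decreases both fitted against DMSO.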
# [3] = read-out: CYP2C8 (gene 1558); assay: LTEA_HepaRG_CYP2C8: Life Technologies and Expression Analysis (LTEA) Assay for CYP2C8 using HepaRG (AID 2283483)
# How it was run: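 HepaRG (human liver line), 48 h chemical exposure, 8-pt half-log series from 100 uM, 0.5% DMSO vehicle. Readout: CYP2C8 transcript by qRT-PCR, housekeeping-normalized. Bidirectional fit vs DMSO baseline.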
# [4] = read-out: CYP2C9 (gene 1559); assay: LTEA_HepaRG_CYP2C9: Life Technologies and Expression Analysis (LTEA) Assay for CYP2C9 using HepaRG (AID 2283484)
# How it was run: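 HepaRG, 48 h dosing, 8-pt half-log series, top 100 uM, 0.5% DMSO vehicle. Read-out: CYP2C9 transcript by TaqMan qRT-PCR, housekeeping-normalized (ACTB/GAPDH/POLR2A). Gain or loss fitted vs DMSO baseline.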
# [5] = read-out: CYP2E1 (gene 1571); assay: LTEA_HepaRG_CYP2E1: Life Technologies and Expression Analysis (LTEA) Assay for CYP2E1 using HepaRG (AID 2283485)
# How it was run: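 Assay uses 48 h exposure of HepaRG hepatic cells, eight concentrations to 100 uM. Expression of CYP2E1 is quantified by TaqMan qRT-PCR with ACTB, GAPDH and POLR2A normalization; curves fitted in both directions relative to vehicle.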
# [6] = read-out: CYP4A11 (gene 1579); assay: LTEA_HepaRG_CYP4A11: Life Technologies and Expression Analysis (LTEA) Assay for CYP4A11 using HepaRG (AID 2283486)
# How it was run: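 Readout is CYP4A11 transcript level by qRT-PCR, normalized to three housekeeping genes and fitted bidirectionally against 0.5% DMSO. Human HepaRG cells were treated 48 h, in duplicate, with an 8-point half-log series topping at 100 uM.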
# [7] = read-out: Cytochrome P450 3A4 (Homo sapiens) (UniProt P08684); assay: LTEA_HepaRG_CYP3A4: Life Technologies and Expression Analysis (LTEA) Assay for CYP3A4 using HepaRG (AID 2283487)
# How it was run: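 HepaRG, 48 h exposure, 8-pt CRC from 100 uM (half-log), 0.5% DMSO, duplicates; serum-free induction medium. Readout: CYP3A4 mRNA, qRT-PCR, ACTB/GAPDH/POLR2A normalization. Bidirectional fit vs DMSO.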
# [8] = read-out: DNA damage-inducible transcript 3 (DDIT3), DDIT3 (gene 1649); assay: LTEA_HepaRG_DDIT3: Life Technologies and Expression Analysis (LTEA) Assay for DNA damage-inducible transcript 3 (DDIT3) using HepaRG (AID 2283488)
# How it was run: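 Eight-point concentration-response (100 uM highest, half-log dilutions) in HepaRG, 48 h, duplicate wells. Endpoint: qRT-PCR mRNA, normalized (ACTB, GAPDH, POLR2A), bidirectional fitting with DMSO as baseline.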
# [9] = read-out: Pro-epidermal growth factor (Homo sapiens) (UniProt P01133); assay: LTEA_HepaRG_EGF: Life Technologies and Expression Analysis (LTEA) Assay for Epidermal growth factor (EGF) using HepaRG (AID 2283489)
# How it was run: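 EGF transcript measured by Fluidigm TaqMan qRT-PCR with three housekeeping genes for normalization, 48 h after dosing HepaRG cultures in duplicate (top 100 uM, half-log steps, 0.5% DMSO vehicle). Gain or loss relative to DMSO fitted.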
# [10] = read-out: Early growth response protein 1 (EGR1) transcription factor, EGR1 (gene 1958); assay: LTEA_HepaRG_EGR1: Life Technologies and Expression Analysis (LTEA) Assay for Early growth response protein 1 (EGR1) transcription factor using HepaRG (AID 2283490)
# How it was run: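 HepaRG, 48 h exposure, 8-pt half-log series from 100 uM, 0.5% DMSO vehicle; EGR1 transcript by TaqMan qRT-PCR (Fluidigm array), housekeeping-normalized; bidirectional fit relative to DMSO baseline.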
# [11] = read-out: Ezrin (EZR), EZR (gene 7430); assay: LTEA_HepaRG_EZR: Life Technologies and Expression Analysis (LTEA) Assay for Ezrin (EZR) using HepaRG (AID 2283491)
# How it was run: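 Read-out is EZR transcript level by qRT-PCR, normalized to three housekeeping genes and fitted bidirectionally against the DMSO control. Human HepaRG cells received test chemicals for 48 h at eight half-log concentrations up to 100 uM in 0.5% DMSO.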
# [12] = read-out: Cytochrome P450 3A7 (Homo sapiens) (UniProt P24462); assay: LTEA_HepaRG_CYP3A7: Life Technologies and Expression Analysis (LTEA) Assay for CYP3A7 using HepaRG (AID 2283492)
# How it was run: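 CYP3A7 transcript measured by qRT-PCR (ACTB, GAPDH, POLR2A normalization) after 48 h chemical exposure of HepaRG cells in duplicate. Eight half-log concentrations, maximum 100 uM, 0.5% DMSO vehicle; bidirectional curve fitting against DMSO baseline.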
# [13] = read-out: CYP3A5 (gene 1577); assay: LTEA_HepaRG_CYP3A5: Life Technologies and Expression Analysis (LTEA) Assay for CYP3A5 using HepaRG (AID 2283493)
# How it was run: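 Readout was CYP3A5 mRNA by qRT-PCR. HepaRG cultures were exposed for 48 h in serum-free induction medium to chemicals at up to 100 uM, and responses were fitted in both directions relative to DMSO vehicle.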
# [14] = read-out: Fatty Acid-Binding Protein 1 (FABP1), FABP1 (gene 2168); assay: LTEA_HepaRG_FABP1: Life Technologies and Expression Analysis (LTEA) Assay for Fatty Acid-Binding Protein 1 (FABP1) using HepaRG (AID 2283494)
# How it was run: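 qRT-PCR readout of FABP1 transcript (normalized to three housekeeping genes) after 48 h chemical exposure of HepaRG cells; eight concentrations, half-log steps, max 100 uM, 0.5% DMSO vehicle; gain or loss fitted relative to DMSO baseline.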
# [15] = read-out: Cytochrome P450 4A22 (Homo sapiens) (UniProt Q5TCH4); assay: LTEA_HepaRG_CYP4A22: Life Technologies and Expression Analysis (LTEA) Assay for Cytochrome P450 4A22 (CYP4A22) using HepaRG (AID 2283495)
# How it was run: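 Gene expression measured by qRT-PCR against three housekeeping genes (ACTB, GAPDH, POLR2A), with gain or loss fitted relative to 0.5% DMSO vehicle. HepaRG cultures received 48 h chemical treatment, top concentration 100 uM, half-log steps, duplicate wells.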
# [16] = read-out: Cytochrome P450 7A1 (Homo sapiens) (UniProt P22680); assay: LTEA_HepaRG_CYP7A1: Life Technologies and Expression Analysis (LTEA) Assay for Cytochrome P450 7A1 (CYP7A1) using HepaRG (AID 2283496)
# How it was run: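 Using 0.5% DMSO as vehicle and baseline, chemicals were tested in duplicate over an 8-point range from 100 uM on HepaRG cells for 48 h; qRT-PCR signals were normalised to ACTB, GAPDH and POLR2A.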
# [17] = read-out: growth arrest and DNA damage 45 (GADD45G), GADD45G (gene 10912); assay: LTEA_HepaRG_GADD45G: Life Technologies and Expression Analysis (LTEA) Assay for growth arrest and DNA damage 45 (GADD45G) using HepaRG (AID 2283499)
# How it was run: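 GADD45G transcript level by qRT-PCR (housekeeping-normalized: ACTB, GAPDH, POLR2A) after 48 h chemical treatment of a single HepaRG lot in serum-free induction medium; eight-point half-log series up to 100 uM in 0.5% DMSO, duplicates, up- or down-regulation scored.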
# Sequence of Cytochrome P450 3A4 (Homo sapiens) (P08684 whole entry, looked up): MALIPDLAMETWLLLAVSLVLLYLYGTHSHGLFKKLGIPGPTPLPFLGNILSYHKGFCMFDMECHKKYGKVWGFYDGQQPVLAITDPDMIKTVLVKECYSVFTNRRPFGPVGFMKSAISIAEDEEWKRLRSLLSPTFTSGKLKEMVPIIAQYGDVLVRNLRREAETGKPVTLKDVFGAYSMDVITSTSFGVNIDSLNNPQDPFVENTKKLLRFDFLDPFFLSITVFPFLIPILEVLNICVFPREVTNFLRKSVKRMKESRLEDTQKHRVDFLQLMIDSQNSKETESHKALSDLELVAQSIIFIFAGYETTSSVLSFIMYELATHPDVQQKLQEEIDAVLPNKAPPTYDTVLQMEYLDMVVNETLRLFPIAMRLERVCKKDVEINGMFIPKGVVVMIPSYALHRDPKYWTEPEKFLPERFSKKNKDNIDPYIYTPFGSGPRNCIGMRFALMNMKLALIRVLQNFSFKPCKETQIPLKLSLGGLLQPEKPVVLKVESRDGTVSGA
# Sequence of Cytochrome P450 2C19 (Homo sapiens) (P33261 whole entry, looked up): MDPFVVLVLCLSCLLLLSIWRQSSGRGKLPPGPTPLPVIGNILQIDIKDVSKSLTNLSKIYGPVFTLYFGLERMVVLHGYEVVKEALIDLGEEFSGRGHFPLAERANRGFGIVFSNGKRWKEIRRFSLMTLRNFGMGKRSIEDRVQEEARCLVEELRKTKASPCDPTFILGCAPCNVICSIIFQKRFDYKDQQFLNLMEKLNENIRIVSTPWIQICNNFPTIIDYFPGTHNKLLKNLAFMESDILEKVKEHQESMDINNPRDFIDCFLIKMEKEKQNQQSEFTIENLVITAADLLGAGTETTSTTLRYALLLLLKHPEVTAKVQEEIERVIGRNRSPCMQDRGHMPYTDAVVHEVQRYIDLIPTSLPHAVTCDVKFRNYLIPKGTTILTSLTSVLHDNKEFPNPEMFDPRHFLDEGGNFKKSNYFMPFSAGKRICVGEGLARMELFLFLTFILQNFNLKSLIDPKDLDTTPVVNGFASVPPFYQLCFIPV
# Sequence of Cytochrome P450 3A7 (Homo sapiens) (P24462 whole entry, looked up): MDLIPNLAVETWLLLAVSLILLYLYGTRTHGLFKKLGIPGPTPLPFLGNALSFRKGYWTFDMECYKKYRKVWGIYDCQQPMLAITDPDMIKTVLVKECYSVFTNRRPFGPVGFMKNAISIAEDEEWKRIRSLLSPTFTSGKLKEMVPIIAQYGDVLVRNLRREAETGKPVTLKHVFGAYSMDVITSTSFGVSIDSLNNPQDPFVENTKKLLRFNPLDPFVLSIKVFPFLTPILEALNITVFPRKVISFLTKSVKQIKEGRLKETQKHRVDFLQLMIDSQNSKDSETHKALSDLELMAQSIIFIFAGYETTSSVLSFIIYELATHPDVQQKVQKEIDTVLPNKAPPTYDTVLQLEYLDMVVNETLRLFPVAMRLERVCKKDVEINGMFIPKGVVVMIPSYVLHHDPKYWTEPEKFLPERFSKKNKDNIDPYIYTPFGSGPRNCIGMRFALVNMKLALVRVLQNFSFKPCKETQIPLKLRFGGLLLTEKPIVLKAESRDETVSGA
structure (smiles),measurement,setting,value
O=C(O)C(F)(F)C(F)(F)C(F)(F)C(F)(F)C(F)(F)C(F)(F)C(F)(F)F,AC50,[1],17.9 µM (active) and 3.15 µM (active)
same,AC50,[2],9.92 µM (active) and 5.55 µM (active)
same,AC50,[3],12.8 µM (active)
same,outcome,[3],inactive
same,outcome,[4],inactive
same,outcome,[5],inactive
same,AC50,[6],12.8 µM (active) and 6.48 µM (active)
same,outcome,[7],inactive
same,outcome,[8],inactive
same,outcome,[9],inactive
same,AC50,[10],12.1 µM (active)
same,outcome,[10],inactive
same,outcome,[11],inactive
same,AC50,[12],22.1 µM (active) and 9.92 µM (active)
same,outcome,[13],inactive
same,AC50,[14],11 µM (active) and 8 µM (active)
same,AC50,[15],6.42 µM (active) and 5.96 µM (active)
same,outcome,[16],inactive
same,outcome,[17],inactive
O=S(=O)(O)C(F)(F)C(F)(F)C(F)(F)C(F)(F)C(F)(F)C(F)(F)C(F)(F)C(F)(F)F,AC50,[1],88.9 µM (active) [middle of 4 runs]
same,AC50,[2],89.3 µM (active) and 12.1 µM (active) and 11 µM (active)
same,outcome,[2],inactive
same,AC50,[3],88.2 µM (active) and 12.1 µM (active) and 87.9 µM (active)
same,AC50,[4],80.2 µM (active) and 88.7 µM (active)
same,outcome,[4],inactive
same,AC50,[5],61.1 µM (active) [middle of 4 runs]
same,outcome,[7],inactive
same,AC50,[8],60.1 µM (active) [middle of 4 runs]
same,outcome,[9],inactive
same,AC50,[10],50 µM (active) and 7.35 µM (active)
same,outcome,[10],inactive
same,AC50,[11],50 µM (active) and 14.2 µM (active)
same,outcome,[11],inactive
same,outcome,[13],inactive
same,AC50,[14],94.2 µM (active) and 77 µM (active)
same,outcome,[14],inactive
same,AC50,[15],89.2 µM (active) [middle of 4 runs]
same,AC50,[16],94.4 µM (active) and 94 µM (active) and 75.4 µM (active)
same,outcome,[16],inactive
same,AC50,[17],5.76 µM (active)
same,outcome,[17],inactive
